Data on 13 compounds can be found in PubChem BioAssay (NCATS).

Records with an inconclusive call do not appear. Unmarked numbers belong to inactive results. The source made the active and inactive calls. The call rests on the fitted dose curve; in most records, active means well fitted inhibition curve with a large enough effect; inconclusive means small, poorly fitted or top-dose-only effect; inactive means flat fitted curve, though single readings scatter.
On the % scale 0 is the no-effect control and ±100 the full control effect; potency means the concentration at half of the fitted maximal effect.

The assay can be described thus: P-glycoprotein substrates identified in KB-8-5-11 adenocarcinoma cell line, qHTS therapeutic library screen (AID 1346987). Further: nearly all actives have a fitted effect of over 65% in size. The note with it: KB-8-5-11 (P-gp overexpressing) viability, CellTiter-Glo, 72 h; series mostly up to 44.5 µM; activity change, negative = cytotoxicity: at the top concentration. In short, it runs like this: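 Luminescence from CellTiter-Glo, read 5 min after addition, quantified survival of KB-8-5-11 (P-gp-overexpressing) cells exposed to compounds for 72 h. AC50 was derived from concentration-response curves.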
On the technique in general: Quantitative high-throughput screening tests each substance at several concentrations.
Consider `O=C(O)CCC(=O)OC[C@@H](NC(=O)C(Cl)Cl)[C@H](O)c1ccc([N+](=O)[O-])cc1`, for which the “activity change, negative = cytotoxicity” value is -23.8%.
As to `CC(NCCC(c1ccccc1)c1ccccc1)c1ccccc1` (stereo not drawn), the Potency is 16.4 µM (active).
Regarding `C1N2CN3CN1CN(C2)C3`, the “activity change, negative = cytotoxicity” value was 10.8%.
Regarding `O=C(COCCOCCOCC(=O)Nc1c(I)cc(I)c(C(=O)O)c1I)Nc1c(I)cc(I)c(C(=O)O)c1I`, the “activity change, negative = cytotoxicity” value is -6.79%.
In the case of `Nc1ccc2cc3ccc(N)cc3nc2c1`, the Potency was 14.6 µM (active).
Turning to `CC(=O)Nc1ccc(S(=O)(=O)Nc2cc(C)on2)cc1`, the “activity change, negative = cytotoxicity” value was -2.58%.
Regarding `OCc1cccnc1`, the “activity change, negative = cytotoxicity” value is -9.83%.
Regarding `O=C(O)[C@@H](O)[C@H](O)[C@H](O)[C@@H](O)C(=O)O`, the “activity change, negative = cytotoxicity” value was -4.74%.
`O=C(O)CCCC[C@@H]1SC[C@@H]2NC(=O)N[C@@H]21`: the “activity change, negative = cytotoxicity” value was -3.11%.
Turning to `COc1ccccc1OCC1CNC(=O)O1` (stereo not drawn), the “activity change, negative = cytotoxicity” value was -15.9%.
In the case of `CC1(C)S[C@@H]2[C@H](NC(=O)C(c3ccccc3)S(=O)(=O)O)C(=O)N2[C@H]1C(=O)O` (stereo partly drawn), the “activity change, negative = cytotoxicity” value was 2.27%.
The same measure, in the same setting: under `Cc1ccccc1N1CCN(CCc2nnc3n2CCCC3)CC1` stands -24%; under `CC(=O)N[C@@H](CCC(N)=O)C(=O)O`, 1.06%.
